About 79,000 compounds went through this panel and 15% of them were active in at least one assay; those are over-represented in the sample as a whole. Values without a mark were called inactive. Activity calls are given as the source filed them. No stated cut-off is given here; in the data, active means growth inhibition above about 70%; inactive means the rest.
How the values were obtained:
[1] = NCI Yeast Anticancer Drug Screen. Data for the rad50 strain (AID 155);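 further: 0% = growth of vehicle-only cultures of the same strain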; conditions: S. cerevisiae rad50 strain growth inhibition, active compounds read high
Outline: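 A DNA repair-deficient yeast mutant serves as the test organism; compound-induced growth inhibition is calculated against vehicle-treated cells.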

[2] = NCI Yeast Anticancer Drug Screen. Data for the mec2-1 strain (AID 157); conditions: S. cerevisiae mec2-1 strain, active compounds read high
Outline: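 mec2-1 yeast strain, carrying an alteration in DNA damage repair or cell cycle control, was exposed to compounds; growth inhibition was measured relative to vehicle-treated controls.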

[3] = NCI Yeast Anticancer Drug Screen. Data for the sgs1 mgt1 strain (AID 161);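 further: 0% = growth of cultures given vehicle only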; conditions: S. cerevisiae sgs1 mgt1 strain, active compounds read high
Outline: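 Yeast cells carrying a defined DNA-repair defect were exposed to test compounds. Growth inhibition was measured relative to vehicle-treated controls.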

[4] = NCI Yeast Anticancer Drug Screen. Data for the cln2 rad14 strain (AID 165);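 further: 0% = growth equal to vehicle treated cultures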; conditions: S. cerevisiae cln2 rad14 strain, active compounds read high
Outline: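 Yeast carrying cln2 and rad14 alterations (cell cycle control and DNA damage repair) were exposed to compounds. Growth inhibition was measured against vehicle-treated controls.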

[5] = NCI Yeast Anticancer Drug Screen. Data for the bub3 strain (AID 167); conditions: S. cerevisiae bub3 mutant strain, active compounds read high
Outline: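 Inhibition values come from growth of compound-treated mutant yeast normalised to vehicle-treated controls.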

[6] = NCI Yeast Anticancer Drug Screen. Data for the mlh1 rad18 strain (AID 175); conditions: S. cerevisiae mlh1 rad18 strain growth inhibition, active compounds read high
Outline: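 Growth inhibition of the yeast strain was measured after compound exposure and expressed relative to vehicle-treated controls. The strain carries defined defects in DNA damage repair.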

[7] = at 5.0 µM (retest, dose inferred, filed as 0.5)
[8] = at 50.0 µM (retest, dose inferred, filed as 5.0)

CCc1ccccc1NC1=C(Cl)C(=O)c2ccccc2C1=O
growth inhibition [1, 7]: 99% (active) | growth inhibition [1, 8]: 98% (active) | growth inhibition ([1]; at 50.0 µM): -1.85% | growth inhibition [2, 7]: 100% (active) | growth inhibition [2, 8]: 99% (active) | growth inhibition ([2]; at 50.0 µM): 10.8% | growth inhibition [3, 7]: 100% (active) | growth inhibition [3, 8]: 99% (active) | growth inhibition ([3]; at 50.0 µM): 1.85% | growth inhibition [4, 7]: 77% (active) | growth inhibition [4, 8]: 99% (active) | growth inhibition ([4]; at 50.0 µM): -20.3% | growth inhibition [5, 7]: 99% (active) | growth inhibition [5, 8]: 99% (active) | growth inhibition ([5]; at 50.0 µM): -0.2% | growth inhibition [6, 7]: 99% (active) | growth inhibition [6, 8]: 98% (active) | growth inhibition ([6]; at 50.0 µM): 10%

CCCCC#C[I+]c1ccccc1
growth inhibition [1, 7]: 66% | growth inhibition [1, 8]: 66% | growth inhibition ([1]; at 50.0 µM): 90.5% (active) | growth inhibition [2, 7]: 46% | growth inhibition [2, 8]: 46% | growth inhibition ([2]; at 50.0 µM): 93% (active) | growth inhibition [3, 7]: 54% | growth inhibition [3, 8]: 54% | growth inhibition ([3]; at 50.0 µM): 93.2% (active) | growth inhibition [4, 7]: 58% | growth inhibition [4, 8]: 58% | growth inhibition ([4]; at 50.0 µM): 91.2% (active) | growth inhibition [5, 7]: 32% | growth inhibition [5, 8]: 32% | growth inhibition ([5]; at 50.0 µM): 87.5% (active) | growth inhibition [6, 7]: 65% | growth inhibition [6, 8]: 65% | growth inhibition ([6]; at 50.0 µM): 89.3% (active)

C=C(C)CCC(=C)C
growth inhibition [1, 7]: 22% | growth inhibition [1, 8]: 91% (active) | growth inhibition ([1]; at 50.0 µM): 48.7% | growth inhibition [2, 7]: 3% | growth inhibition [2, 8]: 47% | growth inhibition ([2]; at 50.0 µM): 14.1% | growth inhibition [3, 7]: 11% | growth inhibition [3, 8]: 63% | growth inhibition ([3]; at 50.0 µM): 42.4% | growth inhibition [4, 7]: -4% | growth inhibition [4, 8]: 26% | growth inhibition ([4]; at 50.0 µM): 29.8% | growth inhibition [5, 7]: -2% | growth inhibition [5, 8]: 2% | growth inhibition ([5]; at 50.0 µM): -35.2% | growth inhibition [6, 7]: 16% | growth inhibition [6, 8]: 64% | growth inhibition ([6]; at 50.0 µM): 42%

COc1cc(CNc2nc3ccccc3nc2-c2cccs2)cc(OC)c1OC
growth inhibition [1, 7]: 5% | growth inhibition [1, 8]: 12% | growth inhibition ([1]; at 50.0 µM): 10% | growth inhibition [2, 7]: -13% | growth inhibition [2, 8]: -22% | growth inhibition ([2]; at 50.0 µM): 0.65% | growth inhibition [3, 7]: -1% | growth inhibition [3, 8]: 20% | growth inhibition ([3]; at 50.0 µM): 19.6% | growth inhibition [4, 7]: -12% | growth inhibition [4, 8]: 9% | growth inhibition ([4]; at 50.0 µM): 60% | growth inhibition [5, 7]: -12% | growth inhibition [5, 8]: -8% | growth inhibition ([5]; at 50.0 µM): 30% | growth inhibition [6, 7]: -17% | growth inhibition [6, 8]: 17% | growth inhibition ([6]; at 50.0 µM): 55.3%

Cc1cccc(/C=N\OCCc2ccccc2)n1
growth inhibition [1, 7]: 0% | growth inhibition [1, 8]: 85% (active) | growth inhibition ([1]; at 50.0 µM): -3.05% | growth inhibition [2, 7]: -6% | growth inhibition [2, 8]: 53% | growth inhibition ([2]; at 50.0 µM): 80.2% (active) | growth inhibition [3, 7]: 1% | growth inhibition [3, 8]: 84% (active) | growth inhibition ([3]; at 50.0 µM): 16.6% | growth inhibition [4, 7]: -14% | growth inhibition [4, 8]: 21% | growth inhibition ([4]; at 50.0 µM): -14.1% | growth inhibition [5, 7]: 2% | growth inhibition [5, 8]: 94% (active) | growth inhibition ([5]; at 50.0 µM): 47.7% | growth inhibition [6, 7]: -2% | growth inhibition [6, 8]: 88% (active) | growth inhibition ([6]; at 50.0 µM): 32.8%

COc1cc(C(c2cc3c(cc2O)OCO3)N2CCN(C(c3cc(OC)c(O)c(OC)c3)c3cc4c(cc3O)OCO4)CC2)cc(OC)c1O (configuration not stated)
growth inhibition [1, 7]: -3% | growth inhibition [1, 8]: 7% | growth inhibition ([1]; at 50.0 µM): 26.3% | growth inhibition [2, 7]: 1% | growth inhibition [2, 8]: 16% | growth inhibition ([2]; at 50.0 µM): 41% | growth inhibition [3, 7]: -2% | growth inhibition [3, 8]: 15% | growth inhibition ([3]; at 50.0 µM): 43.6% | growth inhibition [4, 7]: 0% | growth inhibition [4, 8]: -12% | growth inhibition ([4]; at 50.0 µM): -36.5% | growth inhibition [5, 7]: 1% | growth inhibition [5, 8]: 10% | growth inhibition ([5]; at 50.0 µM): 33.8% | growth inhibition [6, 7]: 0% | growth inhibition [6, 8]: 7% | growth inhibition ([6]; at 50.0 µM): 51.2%

COC1CC(OC(=O)c2ccccc2)C(OC(=O)c2ccccc2)C(C)O1 (configuration not stated)
growth inhibition [1, 7]: -5% | growth inhibition [1, 8]: -4% | growth inhibition ([1]; at 50.0 µM): 9.1% | growth inhibition [2, 7]: -2% | growth inhibition [2, 8]: -2% | growth inhibition ([2]; at 50.0 µM): 6.1% | growth inhibition [3, 7]: -2% | growth inhibition [3, 8]: -1% | growth inhibition ([3]; at 50.0 µM): 7.75% | growth inhibition [4, 7]: -4% | growth inhibition [4, 8]: -12% | growth inhibition ([4]; at 50.0 µM): -16.4% | growth inhibition [5, 7]: 44% | growth inhibition [5, 8]: 64% | growth inhibition ([5]; at 50.0 µM): 83.9% (active) | growth inhibition [6, 7]: -1% | growth inhibition [6, 8]: 2% | growth inhibition ([6]; at 50.0 µM): 1.9%

CCCCCOC(=S)SSSC(=S)OCCCCC
growth inhibition [1, 7]: -38% | growth inhibition [1, 8]: 96% (active) | growth inhibition ([1]; at 50.0 µM): 8.65% | growth inhibition [2, 7]: 44% | growth inhibition [2, 8]: 99% (active) | growth inhibition ([2]; at 50.0 µM): 4.7% | growth inhibition [3, 7]: 6% | growth inhibition [3, 8]: 97% (active) | growth inhibition ([3]; at 50.0 µM): 22.1% | growth inhibition [4, 7]: -13% | growth inhibition [4, 8]: 66% | growth inhibition ([4]; at 50.0 µM): -0.1% | growth inhibition [5, 7]: 0% | growth inhibition [5, 8]: 98% (active) | growth inhibition ([5]; at 50.0 µM): 28.2% | growth inhibition [6, 7]: 16% | growth inhibition [6, 8]: 97% (active) | growth inhibition ([6]; at 50.0 µM): 21.9%

O=C(Nc1cccnc1)c1ccc(CSc2ccc(Cl)cc2)o1
growth inhibition [1, 7]: 56% | growth inhibition [1, 8]: 97% (active) | growth inhibition ([1]; at 50.0 µM): 90.6% (active) | growth inhibition [2, 7]: 41% | growth inhibition [2, 8]: 98% (active) | growth inhibition ([2]; at 50.0 µM): 92.3% (active) | growth inhibition [3, 7]: 48% | growth inhibition [3, 8]: 97% (active) | growth inhibition ([3]; at 50.0 µM): 93.8% (active) | growth inhibition [4, 7]: 40% | growth inhibition [4, 8]: 94% (active) | growth inhibition ([4]; at 50.0 µM): 90.8% (active) | growth inhibition [5, 7]: 50% | growth inhibition [5, 8]: 63% | growth inhibition ([5]; at 50.0 µM): 92.2% (active) | growth inhibition [6, 7]: 57% | growth inhibition [6, 8]: 94% (active) | growth inhibition ([6]; at 50.0 µM): 92.2% (active)

From PubChem BioAssay (NCI)
